Assay results from PubChem BioAssay AID1745850 (National Center for Advancing Translational Sciences (NCATS), 2022).
The whole screen tested about 2,100 compounds, of which about 260 (12%) were called active. About 58% were inconclusive and are not listed. The call rests on the fitted dose curve; in most records, active means well fitted cell-killing curve with a large enough effect; inconclusive means small, poorly fitted or top-dose-only effect, or effect the other way; inactive means flat fitted curve, though single readings scatter. This is one part of the list.

assay: Viability Counterscreen for Confirmatory qHTS for Inhibitors of ATXN expression; settings: HEK-293 ATXN2-luc cells viability, CellTiter-Fluor, 24 h; activity change, negative = cytotoxicity: at the top concentration; further: nearly all actives have a fitted effect of over 50% in size
Procedure, shortened: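 Cells with an ATXN2-luciferase reporter were dosed in a dilution series for 24 h at 37 degrees C. Viability was read first with Gly-Phe-AFC at 25 uM final (fluorescence, ex 405/em 540), then SteadyGlo luminescence. Medium-only wells defined 100% inhibition.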
Potency means the concentration at half of the fitted maximal effect.

Row | SMILES | activity change, negative = cytotoxicity | Potency
1 | Cc1nn(-c2ccccc2)c2nc(-c3cccs3)cc(C(=O)NN)c12 | -21.5% [at 57.5 µM] (inactive) | 
2 | COc1ccc(-c2nnc(NC(=O)c3ccc(S(=O)(=O)N4COCC4(C)C)cc3)o2)cc1 | -23.2% (inactive) | 
3 | O=C(N/N=C/c1ccc([N+](=O)[O-])s1)c1ccccc1Br |  | 22.4 µM (active)
4 | COc1ccc(CN2CCCN(S(=O)(=O)c3ccc(Br)cc3)CC2)cc1 | -10.5% [at 57.5 µM] (inactive) | 
5 | CC(SC(C)C(=O)NN=Cc1cccc(Cl)c1)C(=O)NN=Cc1cccc(Cl)c1 (centres undefined) | -28.8% (inactive) | 
6 | Nc1ccc2c(c1)OC1(CCCC1)O2 | -8.89% (inactive) | 
7 | O=C(N/N=C(\Cc1ncc[nH]1)c1ccccc1)c1cccnc1 | -2.93% (inactive) | 
8 | Cc1ccc(/C=C2/SC(=S)N(CCCC(=O)Nc3ccc(O)cc3)C2=O)cc1 |  | 28.2 µM (active)
9 | COc1ccc(O)c(/C=N/NC(=O)c2ccc(OCc3cccc(Br)c3)cc2)c1 | -21.1% (inactive) | 
10 | O=C(c1cccc(Cl)c1)c1nn(-c2ccccc2)c(=O)cc1C(F)(F)F |  | 35.5 µM (active)
11 | CCN(CC)CCNC(=O)c1ccc(NC(=O)Cc2cccc3ccccc23)cc1 | -22.4% (inactive) | 
12 | OCC1(CCOc2ccccc2)CCN(CC2=Cc3cc(Cl)ccc3OC2)CC1 | -23.6% [at 57.5 µM] (inactive) | 
13 | COc1cc(OC)c(OC)cc1/C=C1\CC(C)C/C(=C\c2cc(OC)c(OC)cc2OC)C1=O (centres undefined) |  | 17.8 µM (active)
14 | CN(C)CCNc1ncnc2c1sc1nc(N3CCOCC3)c3c(c12)CC(C)(C)SC3 |  | 22.4 µM (active)
15 | COc1ccc2[nH]c3c(N4CCC(O)(c5cccc(C(F)(F)F)c5)CC4)ncnc3c2c1 |  | 3.16 µM (active)
16 | O=C(CC1NCCc2ccccc21)Nc1ccc(Cl)cc1 (centres undefined) | 11.4% (inactive) | 
17 | Cc1cc(=O)oc2c1c(C)nn2-c1cccc(Cl)c1 | -2.37% (inactive) | 
18 | O=C(CN1c2cccc3cccc(c23)S1(=O)=O)NCc1ccc(Cl)cc1 | 10.1% (inactive) | 
19 | COc1ccccc1CNc1nc(NC(C)C)nc2cc(-c3ccccc3)sc12 |  | 28.2 µM (active)
20 | NC1=NC[C@H](Cc2ccccc2)N1CCCCC1CCCCC1 | -14.5% (inactive) | 

Row | SMILES | activity change, negative = cytotoxicity | Potency
21 | CCn1c(-c2ccc(C)cc2)nn(CC(=O)NCCc2ccccc2)c1=S | -24.9% (inactive) | 
22 | COc1ccc(C(=O)NCC(=O)N/N=C/c2ccc([N+](=O)[O-])s2)cc1OC |  | 22.4 µM (active)
23 | CCCCC/C=C/C1=CC(=O)C[C@H](c2ccc(OC)c(OC)c2)C1 | -22.6% [at 57.5 µM] (inactive) | 
24 | CC1=CC(C)(C)N2C(=O)C3(SCC(=O)N3c3ccc(F)cc3)c3cc(C)cc1c32 (centres undefined) | -20.4% (inactive) | 
25 | COc1cccc(/C=N/NC(=O)c2cc3c(OC)cccc3[nH]2)c1O | -32.3% [at 57.5 µM] (inactive) | 
26 | COC(=O)c1c(NC(=O)/C=C/C(=O)O)sc(C)c1-c1ccc(C(C)C)cc1 |  | 28.2 µM (active)
27 | CCc1nnc(NC(=O)c2ccc(S(=O)(=O)N(C)c3ccccc3)cc2)o1 | -10.3% (inactive) | 
28 | Cn1cc(/C=C/c2cc[n+](C)cc2)c2cc(F)ccc21 | -9.68% [at 57.5 µM] (inactive) | 
29 | COc1cc(N)ccc1Nc1c2ccccc2nc2ccccc12 |  | 31.6 µM (active)
30 | C/C(=N\NC(=O)CN1CCCCC1)c1ccccc1O | -9.43% (inactive) | 
31 | COc1ccc(-c2cc(CNc3nc(NC(C)C)nc4cc(-c5ccccc5)sc34)on2)cc1 |  | 22.4 µM (active)
32 | O=c1c(Cc2ccccc2)c(O)nc2n1CCS2 | -11.8% [at 57.5 µM] (inactive) | 
33 | Cc1nnc(SCC(N)=O)n1CC1CCCO1 (centres undefined) | -18.5% [at 57.5 µM] (inactive) | 
34 | Cc1ccc2nc(NNC(=O)c3ccc(S(=O)(=O)N4CCc5ccccc5C4)cc3)sc2c1 |  | 10 µM (active)
35 | Cc1nnc(SC(C)C(=O)Nc2ccc(Cl)cn2)n1Cc1ccccc1 (centres undefined) | -12.7% [at 57.5 µM] (inactive) | 
36 | COc1c(C)cccc1C(=O)Nc1ccc(N2CCN(C(=O)c3ccccc3C)CC2)cc1 |  | 25.1 µM (active)
37 | COc1cc(C(=O)N/N=C(\Cc2ncc[nH]2)c2ccccc2)cc(OC)c1OC | -5.68% (inactive) | 
38 | CCCC(=O)Nc1c(C(=O)OCC)[nH]c2ccccc12 | -3.04% (inactive) | 
39 | CCn1c2ccccc2c2cc(/C=N/n3cnnc3)ccc21 | -18.4% (inactive) | 
40 | O=C(NNC1=Nc2ccccc2SC1)c1ccc(Cl)cc1 | -23.5% (inactive) | 

Row | SMILES | activity change, negative = cytotoxicity | Potency
41 | Cc1cc(C)nc(/N=C(\N)Nc2ccc(C(C)C)cc2)n1 | -22.8% (inactive) | 
42 | O=C(CC1Sc2ccccc2NC1=O)NNc1cccc(Cl)c1Cl (centres undefined) | -3.89% (inactive) | 
43 | CC(C)=C1SC(N2CCN(c3ccc(C)c(Cl)c3)CC2)=NC1=O | -5.09% (inactive) | 
44 | CCN1CCS/C1=C\C=C\C1=[N+](CC)CCS1 |  | 25.1 µM (active)
45 | CC1CCCCN1S(=O)(=O)c1ccc(C(=O)Nc2nnc(-c3ccccc3Cl)o2)cc1 (centres undefined) | -5.8% (inactive) | 
46 | O=C(COc1ccc(F)cc1)N/N=C/c1cccc2cccnc12 | -15.2% (inactive) | 
47 | COc1ccc(C(=O)/C=C/c2ccc(OC3CSC3)cc2)cc1OC | -2.31% (inactive) | 
48 | CC1CC2(C)Oc3ccccc3CC2C(C)C1CNCCCN(C)C (centres undefined) |  | 25.1 µM (active)
49 | COc1ccccc1N1CCN(Cc2ccc(O)c3ncccc23)CC1 |  | 2.82 µM (active)
50 | O=c1cc(N2CCN(c3ccccc3)CC2)[nH]c(=O)n1C1CCCCC1 | -26.7% [at 57.5 µM] (inactive) | 
51 | O=C(N/N=C/c1cc(Br)ccc1O)c1ccncc1 | -3.23% (inactive) | 
52 | CCCOc1ccc(C(=O)NC(=S)NNC(=O)c2c(-c3ccccc3)noc2C)cc1 | 1.64% (inactive) | 
53 | COc1cc(C#Cc2c(-c3cncn3C)n(C)c3ccc(-c4cnc(N5CCOCC5)nc4)cc23)cc(OC)c1 | 5.72% (inactive) | 
54 | COc1cccc(S(=O)(=O)NCc2ccc(C(=O)Nc3cccc(Cl)c3)cc2)c1 |  | 20 µM (active)
55 | Cc1cc(C)n(CCC(=O)N/N=C/c2ccc(O)cc2O)n1 | -14.6% (inactive) | 
56 | CCOc1cc(/C=C(/C#N)c2nc3ccccc3[nH]2)ccc1Oc1ccc([N+](=O)[O-])cn1 | -26% [at 57.5 µM] (inactive) | 
57 | Cc1ccc(NC(=O)c2ccc(-c3nn(C)c(=O)c4ccccc34)cc2)cc1 | -27.2% [at 57.5 µM] (inactive) | 
58 | CN(Cc1ccccc1)C(=O)c1ccc(Nc2nc(C(N)Cc3ccccc3)cs2)nc1 (centres undefined) |  | 14.1 µM (active)
59 | Cc1ccc(C(=O)CN2C(=O)c3ccccc3S2(=O)=O)cc1 | 5.17% (inactive) | 
